From PubChem BioAssay (NCI) come the findings set out here.

Structures are written as SMILES. This is part of a sample that, as a whole, favours compounds with a hit. Of some 79,000 tested, about 15% had one in any assay. Unmarked numbers belong to inactive results. Active and inactive are the calls of the source. Rule as the data show it: active = growth inhibition above about 70%; inactive = the rest.

Experiment [1] can be described thus: NCI Yeast Anticancer Drug Screen. Data for the rad50 strain (AID 155).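 Also: 0% = growth of vehicle-only cultures of the same strain.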 To be noted: S. cerevisiae rad50 strain growth inhibition; at 50.0 µM; active compounds read high. The method, boiled down:
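A DNA repair-deficient yeast mutant serves as the test organism; compound-induced growth inhibition is calculated against vehicle-treated cells.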

Experiment [2] can be described thus: NCI Yeast Anticancer Drug Screen. Data for the mec2-1 strain (AID 157). To be noted: S. cerevisiae mec2-1 strain, at 50.0 µM, active compounds read high. The method, boiled down:
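Compounds were applied to mec2-1 yeast cells. Their growth was then compared with that of vehicle-treated cultures to give growth inhibition.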

Experiment [3] can be described thus: NCI Yeast Anticancer Drug Screen. Data for the sgs1 mgt1 strain (AID 161).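 Also: 0% = growth of cultures given vehicle only.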 The note with it: S. cerevisiae sgs1 mgt1 strain, at 50.0 µM, active compounds read high. The gist of the method:
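Percent growth inhibition was derived by comparing compound-exposed mutant yeast with vehicle-exposed cultures. The strain carries alterations in DNA damage repair.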

A short description of experiment [4]: NCI Yeast Anticancer Drug Screen. Data for the cln2 rad14 strain (AID 165).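 Also: 0% = growth equal to vehicle treated cultures.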 The note with it: S. cerevisiae cln2 rad14 strain, at 50.0 µM, active compounds read high. The method, boiled down: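 Strain: cln2 rad14 yeast, altered in cell cycle control and DNA damage repair. Read-out: growth inhibition vs vehicle.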
A short description of experiment [5]: NCI Yeast Anticancer Drug Screen. Data for the bub3 strain (AID 167). To be noted: S. cerevisiae bub3 mutant strain, at 50.0 µM, active compounds read high. The gist of the method:
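Inhibition values come from growth of compound-treated mutant yeast normalised to vehicle-treated controls.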

A short description of experiment [6]: NCI Yeast Anticancer Drug Screen. Data for the mlh1 rad18 strain (AID 175). To be noted: S. cerevisiae mlh1 rad18 strain growth inhibition; at 50.0 µM; active compounds read high. The method, boiled down:
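A repair-deficient yeast strain is exposed to test compound, and growth is scored relative to vehicle-treated controls.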

`CCCC(O)CNCC1CCC2CCc3cccc1c32` (stereo not given): the growth inhibition is -2.9% in experiment [1]; 5.8% in experiment [2]; 4.5% in experiment [3]; 2.05% in experiment [4]; 20.4% in experiment [5]; 18.9% in experiment [6].
Take `Cn1ccc(=S)c2ccccc21`: the growth inhibition was 18.2% in experiment [1]; 1.25% in experiment [2]; 9.6% in experiment [3]; -56.1% in experiment [4]; -2.15% in experiment [5]; 19.5% in experiment [6].
`BrCC1OCC2(CO1)COC(CBr)OC2` (stereo not given): the growth inhibition in experiment [1] was -11.2%; in experiment [2] it was 11.3%; in experiment [3], -7%; in experiment [4] it was -16%; in experiment [5] it was -6%; in experiment [6], -13.2%.
Turning to `Clc1cccc(Cl)c1/C=N/Nc1nnc(N/N=C/c2c(Cl)cccc2Cl)c2ccccc12`, the growth inhibition in experiment [1] is 18.8%; in experiment [2] it was 23.4%; in experiment [3], 56.3%; in experiment [4], 31.5%; in experiment [5], -1.4%; in experiment [6], 34.4%.
`Oc1ccc(-c2csc(Nc3ccccn3)n2)cc1O`: the growth inhibition was 98.4% (active) in experiment [1]; 99% (active) in experiment [2]; 99% (active) in experiment [3]; 97.2% (active) in experiment [4]; 97.7% (active) in experiment [5]; 98.8% (active) in experiment [6].
For the molecule `COc1cc(/C=C/C(=O)O)cc(OC)c1O`, the growth inhibition in experiment [1] was 5.65%; in experiment [2] it was -5.05%; in experiment [3], -22.9%; in experiment [4], 23.1%; in experiment [5] it was 10.8%; in experiment [6] it was 16.5%.
As for `c1ccc(CCN2CCCCCCCC2)nc1`, the growth inhibition in experiment [1] is 1.35%; in experiment [2], 7.9%; in experiment [3] it was -4.35%; in experiment [4], -23.2%; in experiment [5] it was -8.95%; in experiment [6], -0.35%.
For `Cc1cccc(C(=O)NN)c1`, the growth inhibition in experiment [1] was -4.15%; in experiment [2] it was 10.2%; in experiment [3], -20.2%; in experiment [4], -5.4%; in experiment [5], -0.2%; in experiment [6], -5.95%.
`CCC1(CC)C(=O)N(C(=O)c2ccc(Cl)cc2)N(C(=O)c2ccccc2Cl)C1=O`: the growth inhibition in experiment [1] is 22.3%; in experiment [2], 23.8%; in experiment [3] it was 5.8%; in experiment [4] it was 41.8%; in experiment [5] it was 49.2%; in experiment [6], -53.5%.
As for `CCc1ccccc1NC(=O)Nc1ccc(C(=O)O)c(O)c1`, the growth inhibition in experiment [1] was 33.6%; in experiment [2], 10.2%; in experiment [3], 27.4%; in experiment [4], 21.4%; in experiment [5], 29.8%; in experiment [6], 26.4%.
With `O=[N+]([O-])c1cc2c3ccccc3ccc2c2ccccc12`, the growth inhibition in experiment [1] was -5.6%; in experiment [2] it was 6.95%; in experiment [3] it was 12.2%; in experiment [4] it was -78.8%; in experiment [5], 19.6%; in experiment [6], 21.6%.
With `O=C(OCCSC(=S)N1CCCCC1)c1ccccc1`, the growth inhibition in experiment [1] is -13.5%; in experiment [2], -8.6%; in experiment [3], 2.4%; in experiment [4] it was -11.9%; in experiment [5], 16.6%; in experiment [6] it was -0.4%.
Consider `CCc1c(CN)c(CC)c(CNC2=NCCN2)c(CC)c1CNC1=NCCN1`, for which the growth inhibition in experiment [1] was 13.6%; in experiment [2] it was 3.45%; in experiment [3], 12.2%; in experiment [4] it was 10.9%; in experiment [5], 12.8%; in experiment [6], 15.2%.
Consider `CCOC(=O)N1CCN(CCO)CC1`, for which the growth inhibition in experiment [1] was -19.9%; in experiment [2], 2.65%; in experiment [3] it was 2.35%; in experiment [4] it was -34%; in experiment [5], 3.05%; in experiment [6], -8.25%.
As for `O=C1CC(C(=O)O)CC(=O)CC(C(=O)O)C1` (stereo not given), the growth inhibition was -0.7% in experiment [1]; -13.2% in experiment [2]; -10.6% in experiment [3]; -33.4% in experiment [4]; 14.9% in experiment [5]; 18.9% in experiment [6].
Take `COc1ccccc1/C=C/C(=O)c1ccccc(=O)c1O`: the growth inhibition is -9% in experiment [1]; -5.05% in experiment [2]; -4.35% in experiment [3]; -23.4% in experiment [4]; -1.05% in experiment [5]; -11.2% in experiment [6].
Take `COC(=O)c1cc(-c2ccccc2Cl)n2c(N)nnc2n1`: the growth inhibition is 21.6% in experiment [1]; -3.1% in experiment [2]; 32.6% in experiment [3]; -6.2% in experiment [4]; -20.3% in experiment [5]; 7.1% in experiment [6].
As for `CNC(=O)n1cnc(N)n1` (tested in a mixture with another compound), the growth inhibition in experiment [1] was -13.2%; in experiment [2], 8.2%; in experiment [3], 16.7%; in experiment [4], -25.3%; in experiment [5], -10.9%; in experiment [6], 13%.
Regarding `NC(=O)CNC(=O)C(CO)NC(=O)OCc1ccccc1` (stereo not given), the growth inhibition is 2.35% in experiment [1]; -10% in experiment [2]; 10.7% in experiment [3]; -6.2% in experiment [4]; -11.1% in experiment [5]; 0.3% in experiment [6].
As for `Cc1cccc(C)c1Nc1n[nH]c(=S)s1`, the growth inhibition in experiment [1] was 18.3%; in experiment [2], 33.8%; in experiment [3], 45.5%; in experiment [4] it was 0.8%; in experiment [5] it was 44.5%; in experiment [6] it was 13.9%.
